Shown are actives, neighbours in structure and some others; about 21% of the full set was active somewhere.
CHX counter: Cycloheximide Counterscreen for Small Molecule Inhibitors of Shiga Toxin; cell reporter, cycloheximide protein synthesis inhibition counterscreen; AID 2314, 2010; max response, %; actives 12% (n = 300,000); in the data active means max response mostly above about 13%, no sharp cut-off; inactive means mostly below about 14%; further: read at 38.3 µM for the half of the compounds with a filed dose; 0% is about no effect
Sm TGR inh: qHTS Assay for the Inhibitors of Schistosoma Mansoni Peroxiredoxins; purified TGR, DTNB reduction, TNB absorbance 405 nm; actives 3% (n = 360,000); Potency, µM (highest dose often 114 µM), without a hit: at the highest dose activity change, negative = inhibition, hits mostly inhibitors; AID 485364, 2010; further: potency means the concentration at half of the fitted maximal effect; on the % scale 0 is the no-effect control and ±100 the full control effect; nearly all actives have a fitted effect of over 60% in size
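TGR 20 nM + NADPH 100 uM (dispensed conc.), cpd preinc 15 min RT; start with NADPH (500 uM addition) then DTNB (15 mM addition). Kinetic TNB absorbance, 405 nm filter. Four-parameter Hill fit across titration.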
Pf growth 96h: Primary qHTS for delayed death inhibitors of the malarial parasite plastid, 96 hour incubation; Potency, µM (top dose mostly 28.7 µM), for the others: at the top dose activity change, negative = inhibition, usual class: inhibitors; actives 6.9% (n = 320,000); P. falciparum luciferase reporter growth, 96 h; AID 504834, 2011; further: potency means the concentration at half of the fitted maximal effect; on the % scale 0 is the no-effect control and ±100 the full control effect
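P. falciparum expressing integrated firefly luciferase, in erythrocytes at 2% hematocrit, 0.05% parasitemia, incubated with compounds 96 h at 37 C, 5% CO2. Growth inhibition read as loss of luminescence; two-generation exposure targets delayed-death apicoplast inhibitors.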
Shiga toxin inh: A qHTS for Small Molecule Inhibitors of Shiga Toxin; Vero cells, Shiga toxin protein synthesis inhibition reporter; inhibition, % at 38.7 µM; actives 9.2% (n = 290,000); AID 2315, 2010; in the data active means inhibition mostly above about 28%, no sharp cut-off; inactive means mostly below about 43%; further: 0% is about no effect
NS1 function inh: qHTS Assay for Inhibitors of Influenza NS1 Protein Function. actives 0.4% (n = 270,000). Potency, µM (titrated, usually from 46.1 µM), without a hit: top-dose activity, positive = more growth; calls by dose curve; further: potency means the concentration at half of the fitted maximal effect; actives are rising curves; nearly all actives have a fitted effect of over 50% in size
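S. cerevisiae expressing influenza A NS1, grown in glucose, washed, then diluted 1:100 into pH 6.0 -URA galactose medium with 23 nl compound. Growth recovery read as OD600; NS1-free strain serves as control.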
Pf growth 48h: Primary qHTS for delayed death inhibitors of the malarial parasite plastid, 48 hour incubation; P. falciparum luciferase growth in erythrocytes, 48 h; Potency, µM (titrated, usually from 28.7 µM), inactives show at the top dose activity change, negative = inhibition, usual class: inhibitors; actives 5.9% (n = 310,000); further: potency means the concentration at half of the fitted maximal effect; on the % scale 0 is the no-effect control and ±100 the full control effect
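Erythrocytes infected with P. falciparum carrying an integrated firefly luciferase reporter (2% hematocrit, 0.1% parasitemia final) were exposed to compounds in RPMI 1640 with 0.5% Albumax at 37 C, 5% CO2. Growth inhibition was scored as reduced luminescence.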
The depositor's hits bear a star; ? = inconclusive; · = not tested or not shown; [ ] = remark or other dose. Unless noted, the call rests on the fitted dose curve; in most records, active means well fitted curve in the direction sought with a large enough effect; inconclusive means small, poorly fitted or top-dose-only effect, or another doubt; inactive means no such curve, though single readings can be large; an effect the other way counts as inactive or inconclusive.

SMILES | CHX counter | Sm TGR inh | Pf growth 96h | Shiga toxin inh | NS1 function inh | Pf growth 48h
O=C(CSc1ccccc1)N/N=C/c1ccccc1O | 25* | · | 7% | 46 | -5% | ?
CC1CC(C)(C)CC2(C1)NC(=O)N(CC(=O)N(Cc1ccccc1)c1ccccc1)C2=O (stereo not drawn) | · | 4% | ? | · | · | ?
COc1cc(C2CC(=O)N(CC(=O)NCc3ccco3)c3ccccc3S2)cc(OC)c1OC (stereo not drawn) | 8 | -35% | 85% | -4 | 2% | 10µM*
Cc1ccc2onc(CC(=O)N3CCN(c4cccc(Cl)c4)CC3)c2c1 | · | -27% | · | · | · | ·
COc1ccccc1C(=O)Nc1ccc(Br)cc1C | 29* | 0% | ? | 63* | -34% | 57%
Cc1ccc(-n2c(C)cc(C(=O)CN3CCOCC3)c2C)cc1 | 46* | -18% | 47% | 85* | · | 42%
CC1=NN(c2ccccc2)C(=O)C1N=Nc1ccc(C)cc1 (stereo not drawn) | 17 | -6% | 10µM* | 25 | · | 24%
COc1ccccc1C(=O)NCC(=O)N/N=C/c1cccc(Cl)c1 | 4 | 2% | 2.1µM* | 9 | · | 5%
Cc1cc(S(=O)(=O)Nc2cc3c(cc2N2CCOCC2)n(C)c(=O)n3C)ccc1F | · | -7% | · | · | · | ·
CN(Cc1ccon1)C(=O)CCc1nnc(Cc2ccc(-c3ccccc3)cc2)o1 | 24* | -8% | 17% | 37* | -7% | -2%
Nc1ccccc1-c1nc2ccccc2s1 | 41* | · | 9.3µM* | 106* | -6% | 68%
CCNS(=O)(=O)c1ccc(CCC(=O)N2CCN(c3ccccc3F)CC2)cc1 | -3 | -19% | ? | 2 | 10% | 2%
COC(=O)C(CCSC)NC(=O)C(NC(=O)C1CCC(C)CC1)C(C)C (stereo not drawn) | -5 | 13% | 2.3µM* | -6 | -8% | 18%
COc1ccc(NC(=O)c2c(NC(=O)CNCC(C)C)sc3c2CCC3)c(OC)c1 | 11 | · | -4% | 26 | 9% | 9.3µM*
CCCCOC(=O)Nc1ccc(C(=O)OC)cc1 | 12 | -28% | -3% | 40 | -60% | 66%
Cc1csc(NC(=O)CCNC(=O)c2ccccc2Cl)n1 | 13 | -11% | 26% | 31 | · | 0%
COc1ccc2c(c1)CC(C(=O)Nc1cc(OC)c(OC)c(OC)c1)CO2 (stereo not drawn) | · | 1% | · | · | · | ·
CCc1cccc2c(C#N)cn(CC(=O)NCCOC)c12 | -5 | 4% | -21% | -15 | -6% | 10µM*
Cc1ccccc1OCc1nc2ccccc2c(=O)n1/N=C/c1ccco1 | 33* | 40µM* | ? | 64* | -11% | -14%
O=C(c1cc2sccc2n1Cc1ccccc1)N1CCCc2ccccc21 | 41* | 4% | · | 135* | 15% | ?
Cc1ccc(Cl)cc1N1CCN(C(=O)c2ccc(CS(=O)Cc3ccc(Cl)cc3)o2)CC1 (stereo not drawn) | -4 | 45µM* | ? | -10 | -29% | 21%
COc1ccc(CN(CC(=O)NC(C)C)C(=O)CCC(=O)Nc2nccs2)cc1 | -2 | 22% | 14% | -4 | -1% | ?
COc1ccc(CNC(=O)COC(=O)c2cccs2)cc1 | 27* | -4% | 1% | 47* | -21% | 40%
CC1CCCCN1C(=O)COc1ccc(F)cc1 (stereo not drawn) | 11 | · | ? | 26 | 1% | 18%
O=C(CSC1=Nc2ccccc2N=C(c2ccc(F)cc2)C1)NCc1ccccc1Cl | · | 11% | · | · | · | ·
SMILES | CHX counter | Sm TGR inh | Pf growth 96h | Shiga toxin inh | NS1 function inh | Pf growth 48h
CCOC(=O)c1cccc(NC(=O)C2CCN(S(=O)(=O)c3c(C)noc3/C=C/c3ccc(C)cc3)CC2)c1 | · | 8% | · | · | · | ·
Clc1ccc(-c2nnc(-c3ccccc3)c(-c3ccccc3)n2)cc1 | 2 | 9% | ? | 11 | 3% | ?
Cc1cc(C)n(CCC(=O)Nc2cccc(F)c2)n1 | 11 | 0% | ? | 1 | · | 23%
NS(=O)(=O)c1ccc(CCNC(=O)NC23CC4CC(CC(C4)C2)C3)cc1 | -3 | -1% | 33% | -10 | -2% | -16%
CN(CC(=O)Nc1cccc(F)c1)C(=O)c1cc(-c2ccco2)nc2ccccc12 | · | 7.9µM* | ? | · | · | ?
CCC1CCC(C(=O)NC(CCSC)C(=O)NCCc2ccc(S(N)(=O)=O)cc2)CC1 (stereo not drawn) | 6 | -2% | 16% | -5 | -1% | 19%
C/C(=N/NC(=O)CNC(=O)c1cccnc1)c1ccco1 | -1 | -2% | 75% | -2 | -2% | 24%
O=C(O)c1cccc(NC(=O)c2ccc3c(c2)C(=O)N(CC2CCCO2)C3=O)c1 (stereo not drawn) | 1 | -2% | 5% | -4 | 4% | ·
CCC(=O)c1ccc(OC(=O)N(C)c2ccccc2)cc1 | 26* | · | 4% | 75 | -10% | 56%
O=C(O)CSc1c2c(nc3cc(C(=O)Nc4ccc(F)c(Cl)c4)ccc13)CCCC2 | 17 | -17% | 1µM* | 1 | 0% | 6%
Cn1nnnc1SCCCNCc1ccccc1OCc1ccc(Cl)cc1 | · | -2% | · | · | · | ·
Cc1ccc(C(=O)CC(c2cccs2)S(=O)(=O)c2ccc(C)cc2)cc1 (stereo not drawn) | 23* | 0% | 20% | 38 | 5% | 57%
Cc1ccc(-c2n[nH]c(=S)n2/N=C/c2ccc(C)s2)cc1 | -7 | 5% | 12µM* | -17 | 13% | 12µM*
Cc1ccc(OCc2nc3ccccc3n2CC(C)C)cc1 | · | 5% | · | · | · | ·
Cc1cc(NC(=O)CN2CCN(Cc3ccccc3)CC2)nc2c1c(=O)oc1ccccc12 | 3 | -13% | ? | -4 | -24% | ?
Cc1nn(-c2ccccc2)c(C)c1C(=O)OCC(=O)N(C)c1c(N)n(Cc2ccccc2)c(=O)[nH]c1=O | · | -4% | 12µM* | · | · | ?
Cc1ccc(/C=N/Nc2ccc3ccccc3n2)o1 | 2 | -34% | -89% | -6 | · | 77%
Clc1ccc(C[n+]2c(-c3ccccc3)cc(-c3ccccc3)cc2-c2ccccc2)cc1 | · | -22% | 0.33µM* | · | · | 0.37µM*
CCOc1ccc(CNC(=O)Nc2ccccc2)cc1 | 22* | 0% | 27% | 48* | -6% | 11%[0.00184 µM]
Cc1ccc(CCN=c2c([N+](=O)[O-])nn(-c3ccccc3)n2O)cc1 | 7 | · | 0% | 23 | -7% | ?

Bioassay records from PubChem.
